Targets with a hit are over-represented here; the source holds about 8,800 in all. About 0.5% of all pairs of compound and target were hits. A number with no mark means an inactive call.

Our source for the log2 fold change values is the supplement of paper PMC10849652.

Holding throughout (test): log2 fold change, soluble protein after heating vs DMSO (PISA); higher = thermal stabilisation; K562 lysate, 10 uM; active = over 0.2 and 3.5 SD of the protein, either way, in both replicates (recomputed)
Compound in one assay: CS(=O)(=O)CCNCc1ccc(-c2ccc3ncnc(Nc4ccc(OCc5cccc(F)c5)c(Cl)c4)c3c2)o1 [lapatinib]
The gist of the method:
(§1)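 Following dounce homogenisation of K562 pellets in PBS pH 7.4 with 1 mM MgCl2, crude extract at 1 mg/mL protein was incubated for 30 min with 10 μM compound. Aliquots were then heated for 3 min over 48°C-58°C and pooled, NP-40 was added to 0.5% at 4°C, and soluble protein was recovered as the supernatant at 21,000xg for 90 min. Channel-sum-equalised TMTpro 16plex LC-MS/MS quantified this protein. Each value, from duplicates, is a log-two fold change in thermal stability relative to solvent controls.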

Compound in a further assay: C[C@@H](Oc1cc(-c2cnn(C3CCNCC3)c2)cnc1N)c1c(Cl)ccc(F)c1Cl [crizotinib]
The method, boiled down:
as §1

Compound in another assay: Cc1ccc(-n2nc(C(C)(C)C)cc2NC(=O)Nc2ccc(OCCN3CCOCC3)c3ccccc23)cc1 [doramapimod]
The gist of the method:
as §1

Compound in assay [1]: C[C@H](C1=CC=C(C=C1)C(=O)NC2=C3C=CNC3=NC=C2)N
The method, boiled down:
as §1

Compound in another assay: Cc1cc(Nc2cc(CN3CCOCC3)c3nc(C)c(Cc4ccc(Cl)cc4F)n3n2)n[nH]1 [gandotinib]
The gist of the method: as §1

Compound in assay [2]: Cc1cccc(CC(=O)N2CCc3c2ccc(-c2cn(C)c4ncnc(N)c24)c3F)n1
The gist of the method: as §1

Compound in another assay: CS(=O)(=O)N1CCN(Cc2cc3nc(-c4cccc5[nH]ncc45)nc(N4CCOCC4)c3s2)CC1 [pictilisib]
The gist of the method: as §1

Compound in another assay: C[C@H](Nc1ncnc2nc[nH]c12)c1cc2cccc(Cl)c2c(=O)n1-c1ccccc1 [duvelisib]
The gist of the method: as §1

Compound in the next assay: Cc1cc(Nc2cc(N3CCN(C)CC3)nc(Sc3ccc(NC(=O)C4CC4)cc3)n2)n[nH]1 [tozasertib]
The method, boiled down: as §1

Compound in the next assay: Cc1ccc(NC(=O)c2ccc(CN3CC[C@H](N(C)C)C3)c(C(F)(F)F)c2)cc1Nc1nccc(-c2cncnc2)n1 [bafetinib]
The gist of the method: as §1

UniProt O00139, sequence (O00139 whole entry, looked up): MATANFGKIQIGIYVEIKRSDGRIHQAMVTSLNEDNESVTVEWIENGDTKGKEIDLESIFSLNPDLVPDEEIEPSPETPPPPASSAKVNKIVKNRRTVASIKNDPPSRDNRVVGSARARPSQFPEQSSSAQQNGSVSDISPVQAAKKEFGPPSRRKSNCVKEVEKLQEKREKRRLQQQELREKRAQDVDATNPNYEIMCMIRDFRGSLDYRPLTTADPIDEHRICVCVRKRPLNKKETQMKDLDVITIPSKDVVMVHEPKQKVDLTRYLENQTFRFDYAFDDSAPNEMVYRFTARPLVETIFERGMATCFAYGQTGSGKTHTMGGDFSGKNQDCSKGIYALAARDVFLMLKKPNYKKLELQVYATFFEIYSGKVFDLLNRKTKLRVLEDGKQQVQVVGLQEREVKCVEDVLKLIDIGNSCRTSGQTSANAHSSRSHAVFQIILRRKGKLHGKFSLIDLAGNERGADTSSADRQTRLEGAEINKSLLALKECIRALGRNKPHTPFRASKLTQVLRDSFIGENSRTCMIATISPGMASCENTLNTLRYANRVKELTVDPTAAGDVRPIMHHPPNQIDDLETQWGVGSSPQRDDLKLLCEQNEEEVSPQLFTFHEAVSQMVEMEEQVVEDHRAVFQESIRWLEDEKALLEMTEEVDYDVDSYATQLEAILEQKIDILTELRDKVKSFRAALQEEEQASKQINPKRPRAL
UniProt P53778, sequence (P53778 whole entry, looked up): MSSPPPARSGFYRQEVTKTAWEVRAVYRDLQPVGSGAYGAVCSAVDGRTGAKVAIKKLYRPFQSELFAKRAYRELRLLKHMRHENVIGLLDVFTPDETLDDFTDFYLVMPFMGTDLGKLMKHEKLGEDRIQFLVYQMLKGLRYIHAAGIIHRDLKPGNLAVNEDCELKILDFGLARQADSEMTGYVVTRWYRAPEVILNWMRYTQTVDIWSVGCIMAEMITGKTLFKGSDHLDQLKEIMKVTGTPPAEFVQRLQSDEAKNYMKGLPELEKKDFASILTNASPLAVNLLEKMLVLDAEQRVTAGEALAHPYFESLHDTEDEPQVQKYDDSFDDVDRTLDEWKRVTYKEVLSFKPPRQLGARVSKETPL
UniProt Q96JM4, sequence (Q96JM4 whole entry, looked up): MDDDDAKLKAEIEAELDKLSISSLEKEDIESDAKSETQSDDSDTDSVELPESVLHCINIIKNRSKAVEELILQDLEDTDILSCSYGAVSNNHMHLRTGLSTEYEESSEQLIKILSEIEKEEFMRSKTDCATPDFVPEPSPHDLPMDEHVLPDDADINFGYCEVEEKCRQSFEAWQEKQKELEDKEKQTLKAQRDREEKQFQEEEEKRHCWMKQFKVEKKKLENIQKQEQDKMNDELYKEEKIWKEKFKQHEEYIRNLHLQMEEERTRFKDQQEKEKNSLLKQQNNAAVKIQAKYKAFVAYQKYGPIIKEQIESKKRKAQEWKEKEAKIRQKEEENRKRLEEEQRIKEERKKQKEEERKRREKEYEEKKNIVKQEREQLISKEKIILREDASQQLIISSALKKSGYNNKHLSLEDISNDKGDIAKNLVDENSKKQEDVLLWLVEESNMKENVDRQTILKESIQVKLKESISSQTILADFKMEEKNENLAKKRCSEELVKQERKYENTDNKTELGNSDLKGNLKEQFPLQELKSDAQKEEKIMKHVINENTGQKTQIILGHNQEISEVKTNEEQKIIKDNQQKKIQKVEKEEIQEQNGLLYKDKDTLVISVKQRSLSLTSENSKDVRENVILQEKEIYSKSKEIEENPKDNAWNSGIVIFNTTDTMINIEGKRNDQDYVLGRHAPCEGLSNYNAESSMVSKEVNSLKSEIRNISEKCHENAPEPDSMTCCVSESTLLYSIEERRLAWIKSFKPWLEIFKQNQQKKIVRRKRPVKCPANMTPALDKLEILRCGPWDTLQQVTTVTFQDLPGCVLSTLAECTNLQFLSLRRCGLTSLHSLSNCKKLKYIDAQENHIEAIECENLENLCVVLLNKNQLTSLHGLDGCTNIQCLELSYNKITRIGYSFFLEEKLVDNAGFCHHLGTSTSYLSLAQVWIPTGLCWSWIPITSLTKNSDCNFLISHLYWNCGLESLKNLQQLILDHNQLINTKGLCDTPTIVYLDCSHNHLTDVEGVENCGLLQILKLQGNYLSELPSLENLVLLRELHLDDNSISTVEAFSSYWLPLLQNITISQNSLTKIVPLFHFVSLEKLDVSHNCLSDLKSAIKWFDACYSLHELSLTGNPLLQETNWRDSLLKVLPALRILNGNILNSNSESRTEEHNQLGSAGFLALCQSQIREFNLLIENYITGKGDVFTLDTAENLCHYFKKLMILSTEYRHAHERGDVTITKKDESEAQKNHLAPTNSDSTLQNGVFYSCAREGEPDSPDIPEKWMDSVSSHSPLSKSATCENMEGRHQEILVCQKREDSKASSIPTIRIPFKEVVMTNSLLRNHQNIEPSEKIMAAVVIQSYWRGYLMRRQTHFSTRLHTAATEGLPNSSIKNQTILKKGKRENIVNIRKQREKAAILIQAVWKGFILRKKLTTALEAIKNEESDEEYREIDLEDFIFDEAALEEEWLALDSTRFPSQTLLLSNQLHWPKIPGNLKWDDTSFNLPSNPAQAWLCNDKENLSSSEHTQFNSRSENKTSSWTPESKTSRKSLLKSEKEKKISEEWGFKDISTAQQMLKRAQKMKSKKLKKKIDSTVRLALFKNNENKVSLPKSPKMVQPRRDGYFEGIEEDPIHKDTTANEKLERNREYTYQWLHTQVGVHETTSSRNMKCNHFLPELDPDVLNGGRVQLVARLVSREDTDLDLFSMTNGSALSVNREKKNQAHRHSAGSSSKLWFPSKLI

Regarding LRRIQ1 (UniProt Q96JM4), the values for the log2 fold change with lapatinib, in the assay with crizotinib and with doramapimod were 0.04, -0.278 and -0.073, respectively.

For KIF2A isoform 2 (UniProt O00139), the results for the log2 fold change (in [1]; with gandotinib; in [2]) were 0.192, -0.059 and -0.059, respectively.

MAPK12 (UniProt P53778): the log2 fold change was 0.059 with pictilisib; 0.868 (active) in [1]; -0.061 with duvelisib; -0.15 with gandotinib; 0.248 with tozasertib; 0 in the assay with bafetinib. Further, the log2 fold change in [2] is -0.163.
